Records with an inconclusive call do not appear. Unmarked numbers belong to inactive results. The call rests on the fitted dose curve; in most records, active means well fitted inhibition curve with a large enough effect; inconclusive means small, poorly fitted or top-dose-only effect; inactive means flat fitted curve, though single readings scatter.
The compounds below were run against Aldehyde dehydrogenase, mitochondrial (Homo sapiens) (UniProt P05091) (assay: qHTS for Inhibitors of the Aldehyde Dehydrogenase Family (ALDH2) Primary screen (AID 2061308;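 further: plate controls were vehicle for no effect and reference inhibitor for full effect; nearly all actives have a fitted effect of over 55% in size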)). Details: ALDH2 enzyme inhibition qHTS, 1536-well; series mostly up to 56 µM; activity change, negative = inhibition: at the top concentration.
`CCOc1ccc(NC(=O)Nc2ccc(-c3nc4ccccc4[nH]3)cc2)cc1` was tested, and the “activity change, negative = inhibition” value was 0.699%.
With `CCCCNc1nc(C)nc2c1nc(-c1ccccc1)n2CCCCN(CC)CC` the “activity change, negative = inhibition” value was 3.55%.
For `O=C(CSc1nnc(-c2cccc(S(=O)(=O)N3CCCC3)c2)n1-c1ccccc1)Nc1ccccc1`, the “activity change, negative = inhibition” value was 12.2%.
For `N#Cc1ccccc1-c1csc(N2CCC(C(N)=O)CC2)n1`, the “activity change, negative = inhibition” value was 15.6%.
With `COC(=O)c1ccc(Cn2ncc3c4sc(C)cc4n(C)c3c2=O)cc1` the “activity change, negative = inhibition” value was 12.9%.
`COc1cccc(-c2nnc3n2N=C(c2ccccc2OC)CS3)c1` was tested, and the “activity change, negative = inhibition” value was 31.7%.
With `N#Cc1ccc(-c2ccc(NC(=O)c3cccs3)cn2)cc1` the “activity change, negative = inhibition” value was -12.8%.
In the case of `Cc1c(C(=O)NCC2CCCO2)[nH]c2c1C(=O)CC(c1ccco1)C2` (stereo not given), the “activity change, negative = inhibition” value is reported as -9.62%.
In the case of `Cc1cccc(CNc2ccnc(-c3ccccc3F)n2)c1`, the “activity change, negative = inhibition” value is reported as 4.32%.
`O=C(NCCc1nc2ccccc2n1CCOc1ccc(C(F)(F)F)cc1)C1CCCCC1` was tested, and the “activity change, negative = inhibition” value was -7.58%.
`Cn1ncc(Cl)c1C1N=C(Nc2nc3ccccc3o2)NC2=C1C(=O)CCC2` (stereo not given) was tested, and the “activity change, negative = inhibition” value was 0.0279%.
In the case of `c1csc(CNc2ncnc3ccc(-c4ccc5c(c4)OCO5)cc23)n1`, the “activity change, negative = inhibition” value is reported as 7.55%.
For `O=[S+]([O-])(c1c(F)cccc1F)N1CCN([S+](=O)([O-])c2cccc3nonc23)CC1`, the “activity change, negative = inhibition” value was 15.2%.
`CCc1ccccc1-c1nc(NCc2ccc(-c3cccnc3)cc2)c2ccccc2n1` was tested, and the “activity change, negative = inhibition” value was -12.1%.
With `Cc1ccnc(NC(=S)Nc2cccc(C(F)(F)F)c2)c1` the “activity change, negative = inhibition” value was -3.26%.
With `Cc1nc(Nc2nc3ccccc3o2)nc2c1CCCC2` the “activity change, negative = inhibition” value was -6.23%.
In the case of `Cc1cnccc1-c1nc(Nc2ccc(F)c(F)c2)c2ccccc2n1`, the “activity change, negative = inhibition” value is reported as -0.47%.
In the case of `CCOc1ccccc1-c1nnc2n1N=C(c1c(OC)cccc1OC)CS2`, the “activity change, negative = inhibition” value is reported as 7.79%.
In the case of `Cc1ccc(OCCn2c(CCNC(=O)C3CCCC3)nc3ccccc32)cc1`, the “activity change, negative = inhibition” value is reported as 0.922%.
With `CCCCNc1nc(C)nc2c1nc(-c1ccccc1)n2CCN1CCCC1` the “activity change, negative = inhibition” value was 12.6%.
`Cc1cnc(-c2ccccc2C(C)C)nc1NCC1CCN(C2COC2)CC1` was tested, and the “activity change, negative = inhibition” value was -3.78%.
With `Cc1cc(C)n2ncc(C(=O)Nc3ccncc3)c2n1` the “activity change, negative = inhibition” value was 4.86%.
With `CN(C(=O)c1cn2c(-c3ccc(C(F)(F)F)cc3)cnc2cn1)c1ccc(C#N)cc1` the “activity change, negative = inhibition” value was -7.49%.
In the case of `Clc1cccc(CSc2nc3ncc(Br)cc3[nH]2)c1`, the “activity change, negative = inhibition” value is reported as 3.41%.
In the case of `FC(F)(F)c1ccccc1-c1nc(NCc2ccc(-c3ccc4c(c3)OCO4)cc2)c2ccccc2n1`, the “activity change, negative = inhibition” value is reported as -26.8%.
With `Cc1ccc(S(=O)(=O)Nc2cc(C(=O)Nc3nc(-c4ccccc4)cs3)ccn2)cc1` the “activity change, negative = inhibition” value was 3.07%.
For `CCCn1c(C)nc2c(NCCCN3CCCCC3C)nc(C)nc21` (stereo not given), the “activity change, negative = inhibition” value was -4.04%.
`Oc1ccc(CCc2ccccc2)c2cccnc12` was tested, and the “activity change, negative = inhibition” value was 0.919%.
In the case of `Cc1ccc(NC(=O)Nc2nnc(-c3ccncc3)s2)cc1C`, the “activity change, negative = inhibition” value is reported as 10.3%.
In the case of `N#Cc1cc(-c2nc(Nc3ccc(F)c(F)c3)c3ccccc3n2)ccn1`, the “activity change, negative = inhibition” value is reported as 3.12%.
For `Cc1cc2c(s1)c1cnn(Cc3ccc(Cl)cc3)c(=O)c1n2C`, the “activity change, negative = inhibition” value was -15%.
With `COc1ccc(OC)c(C2=Nn3c(nnc3-c3ccccc3O)SC2)c1` the “activity change, negative = inhibition” value was 4.93%.
`Cc1ccc(OCCn2c(CCNC(=O)Cc3ccccc3)nc3ccccc32)cc1` was tested, and the “activity change, negative = inhibition” value was -7.9%.
`CC(C)(C)c1ccc(-c2ccc(=O)n(CC(=O)NCCc3ccccc3)n2)cc1` was tested, and the “activity change, negative = inhibition” value was 3.93%.
In the case of `Cc1cc2c(s1)c1cnn(Cc3ccc(C(C)(C)C)cc3)c(=O)c1n2C`, the “activity change, negative = inhibition” value is reported as -6.51%.
For `Nc1ccc(-c2ccc(NC(=O)c3cccs3)cn2)cc1`, the “activity change, negative = inhibition” value was 1.81%.
For `O=C(CNC(=O)c1ccccc1)OC(C(=O)Nc1cc([N+](=O)[O-])ccc1F)c1ccccc1` (stereo not given), the “activity change, negative = inhibition” value was 11.8%.
In the case of `O=S(=O)(Nc1ccc2ccccc2c1)c1ccc(NCc2cccc(Cl)c2O)cc1`, the “activity change, negative = inhibition” value is reported as -6.8%.
In the case of `Cc1cc(NCc2ccc(NC(=O)Cc3ccc(Cl)c(Cl)c3)cc2)no1`, the “activity change, negative = inhibition” value is reported as 1.13%.
For `COc1cccc(-c2ccc(=O)n(CC(=O)NCCc3ccccc3)n2)c1`, the “activity change, negative = inhibition” value was 3.9%.

— PubChem BioAssay (NCATS)
